Assay results published in PubChem BioAssay (NCATS).
Results filed as inconclusive are left out. Activity calls are given as the source filed them. Calls come from the whole dose curve; as a rule, active = well fitted curve in the direction sought with a large enough effect; inconclusive = small, poorly fitted or top-dose-only effect, or another doubt; inactive = no such curve, though single readings can be large; an effect the other way counts as inactive or inconclusive.

Key:
[1] = qHTS of pediatric cancer cell lines to identify multiple opportunities for drug repurposing: Primary screen for Saos-2 cells (AID 1347097); note: nearly all actives have a fitted effect of over 40% in size
Outline: (§1)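 Cells seeded at 500-1,000 cells/well in growth media, rested 5 hours at 37 degrees C, 5% CO2, then dosed; MIPE compounds at 11-point (from 0.78 nM) and NPC at 8-point (from 0.59 nM) final concentrations. Viability by CellTiter-Glo luminescence after 48 hours.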

[2] = qHTS of pediatric cancer cell lines to identify multiple opportunities for drug repurposing: Primary screen for SK-N-SH cells (AID 1347098);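 note: DMSO served as neutral control and bortezomib at 2.3 µM as positive control; nearly all actives have a fitted effect of over 65% in size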
Outline: (§2)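 Cells (500-1,000/well) rested 5 h, then received compounds for 48 h; metabolically active cells were measured by CellTiter-Glo luminescence. Final concentrations spanned up to 46 µM (MIPE, 11-point) or 0.59 nM-46 µM (NPC, 8-point) in primary screens, 11-point in follow-ups.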

[3] = qHTS of pediatric cancer cell lines to identify multiple opportunities for drug repurposing: Primary screen for NB1643 cells (AID 1347099); note: nearly all actives have a fitted effect of over 50% in size
Outline: as §1

[4] = qHTS of pediatric cancer cell lines to identify multiple opportunities for drug repurposing: Primary screen for LAN-5 cells (AID 1347100)
Outline: as §2

[5] = qHTS of pediatric cancer cell lines to identify multiple opportunities for drug repurposing: Primary screen for BT-12 cells (AID 1347101); note: nearly all actives have a fitted effect of over 25% in size
Outline: as §2

[6] = qHTS of pediatric cancer cell lines to identify multiple opportunities for drug repurposing: Primary screen for Rh18 cells (AID 1347102); note: nearly all actives have a fitted effect of over 65% in size
Outline: as §2

[7] = qHTS of pediatric cancer cell lines to identify multiple opportunities for drug repurposing: Primary screen for OHS-50 cells (AID 1347103); note: nearly all actives have a fitted effect of over 40% in size
Outline: as §2

[8] = qHTS of pediatric cancer cell lines to identify multiple opportunities for drug repurposing: Primary screen for RD cells (AID 1347104); note: nearly all actives have a fitted effect of over 55% in size
Outline: as §1

[9] = qHTS of pediatric cancer cell lines to identify multiple opportunities for drug repurposing: Primary screen for MG 63 (6-TG R) cells (AID 1347105); note: nearly all actives have a fitted effect of over 50% in size
Outline: as §1

[10] = qHTS of pediatric cancer cell lines to identify multiple opportunities for drug repurposing: Primary screen for control Hh wild type fibroblast cells (AID 1347106);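 note: series mostly up to about 46 µM; a drop in luminescence marks cytotoxicity and a rise apparent proliferation; nearly all actives have a fitted effect of over 55% in size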
Outline: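 Viability after 48 h compound treatment at 37C, 500-1,000 cells/well, read as ATP luminescence with CellTiter-Glo. Primary screens used 11-point (MIPE, 0.78 nM-46 µM) or 8-point (NPC, 0.59 nM-46 µM) final concentrations; follow-up screens used 11-point dilutions.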

[11] = qHTS of pediatric cancer cell lines to identify multiple opportunities for drug repurposing: Primary screen for Rh30 cells (AID 1347107); note: series mostly up to about 46 µM; nearly all actives have a fitted effect of over 75% in size
Outline: as §2

[12] = qHTS of pediatric cancer cell lines to identify multiple opportunities for drug repurposing: Primary screen for Rh41 cells (AID 1347108);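 note: series mostly up to about 46 µM; luminescence drop marks cytotoxic hits; nearly all actives have a fitted effect of over 70% in size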
Outline: as §1

Measured: Potency

CCOC(=O)OC(C)OC1=C(C(=O)Nc2ccccn2)N(C)S(=O)(=O)c2ccccc21 (stereo unspecified)
inactive: [1] | [2] | [3] | [4] | [5] | [6] | [7] | [8] | [9] | [10] | [11] | [12]

Cc1c(C(N)=O)cc([N+](=O)[O-])cc1[N+](=O)[O-]
inactive: [1] | [2] | [3] | [4] | [5] | [6] | [7] | [8] | [9] | [10] | [11] | [12]

C[C@H](CCC(=O)O)[C@H]1CC[C@H]2[C@@H]3C(=O)C[C@@H]4CC(=O)CC[C@]4(C)[C@H]3CC(=O)[C@]12C
inactive: [1] | [2] | [3] | [4] | [5] | [6] | [7] | [8] | [9] | [10] | [11] | [12]

c1ccc(CNCCNCc2ccccc2)cc1
inactive: [1] | [2] | [3] | [4] | [5] | [6] | [7] | [8] | [9] | [10] | [11] | [12]

CCN(CC)C(=O)N1CCN(C)CC1
inactive: [1] | [2] | [3] | [4] | [5] | [6] | [7] | [8] | [9] | [10] | [11] | [12]

CCCCC1=NC2(CCCC2)C(=O)N1Cc1ccc(-c2ccccc2-c2nn[nH]n2)cc1
inactive: [1] | [2] | [3] | [4] | [5] | [6] | [7] | [8] | [9] | [10] | [11] | [12]

COC(=O)CCc1ccc(OCC(O)CNC(C)C)cc1 (stereo unspecified)
inactive: [1] | [2] | [3] | [4] | [5] | [6] | [7] | [8] | [9] | [10] | [11] | [12]

CCCCCCCCCCCCCCCCCC(=O)OCC(O)CO (stereo unspecified)
inactive: [1] | [2] | [3] | [4] | [5] | [6] | [7] | [8] | [9] | [10] | [11] | [12]

C[C@H]1[C@H](NC(=O)/C(=N/OC(C)(C)C(=O)O)c2csc(N)n2)C(=O)N1S(=O)(=O)O (stereo in doubt)
inactive: [1] | [2] | [3] | [4] | [5] | [6] | [7] | [8] | [9] | [10] | [11] | [12]

CC(O)(P(=O)(O)O)P(=O)(O)O
inactive: [1] | [2] | [3] | [4] | [5] | [6] | [7] | [8] | [9] | [10] | [11] | [12]

CCOC(=O)c1cccc(N)c1
inactive: [1] | [2] | [3] | [4] | [5] | [6] | [7] | [8] | [9] | [10] | [11] | [12]

COc1c2occc2c(OC)c2c(=O)cc(C)oc12
inactive: [1] | [2] | [3] | [4] | [5] | [6] | [7] | [8] | [9] | [10] | [11] | [12]

O=C(O)CNC(=O)c1ccccc1
inactive: [1] | [2] | [3] | [4] | [5] | [6] | [7] | [8] | [9] | [10] | [11] | [12]

CC(=O)CC(c1ccc([N+](=O)[O-])cc1)c1c(O)c2ccccc2oc1=O (stereo unspecified)
inactive: [1] | [2] | [3] | [4] | [5] | [6] | [7] | [8] | [9] | [10] | [11] | [12]

Cc1ncc(CSSCc2cnc(C)c(O)c2CO)c(CO)c1O
inactive: [1] | [2] | [3] | [4] | [5] | [6] | [7] | [8] | [9] | [10] | [11] | [12]

NC[C@H]1O[C@H](O[C@H]2[C@H](O)[C@@H](O[C@H]3O[C@H](CO)[C@@H](O)[C@H](N)[C@H]3O)[C@H](N)C[C@@H]2N)[C@H](N)[C@@H](O)[C@@H]1O
inactive: [1] | [2] | [3] | [4] | [5] | [6] | [7] | [8] | [9] | [10] | [11] | [12]

CC(=O)OCC(=O)NCCCOc1cccc(CN2CCCCC2)c1
inactive: [1] | [2] | [3] | [4] | [5] | [6] | [7] | [8] | [9] | [10] | [11] | [12]

CNC(=O)CN(CCN(CCN(CC(=O)[O-])CC(=O)NC)CC(=O)[O-])CC(=O)[O-].O.[Gd+3]
inactive: [1] | [2] | [3] | [4] | [5] | [6] | [7] | [8] | [9] | [10] | [11] | [12]
